From PubChem BioAssay
Rows were chosen to be rich in hits. Some 27% of all compounds tested hit in one or more screens of this group.
CYP2C9 inhib = human CYP2C9 inhibition. P11712. CYP2C9 Supersomes, luciferin-H conversion, luminescence. inhibition, % at 5 µM. actives 20% (n = 96,000). AID 777;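 active means blocking of liver enzyme CYP2C9 beyond about 50% at 5 µM, limit read from the data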
Target sequence (P11712 whole entry, looked up): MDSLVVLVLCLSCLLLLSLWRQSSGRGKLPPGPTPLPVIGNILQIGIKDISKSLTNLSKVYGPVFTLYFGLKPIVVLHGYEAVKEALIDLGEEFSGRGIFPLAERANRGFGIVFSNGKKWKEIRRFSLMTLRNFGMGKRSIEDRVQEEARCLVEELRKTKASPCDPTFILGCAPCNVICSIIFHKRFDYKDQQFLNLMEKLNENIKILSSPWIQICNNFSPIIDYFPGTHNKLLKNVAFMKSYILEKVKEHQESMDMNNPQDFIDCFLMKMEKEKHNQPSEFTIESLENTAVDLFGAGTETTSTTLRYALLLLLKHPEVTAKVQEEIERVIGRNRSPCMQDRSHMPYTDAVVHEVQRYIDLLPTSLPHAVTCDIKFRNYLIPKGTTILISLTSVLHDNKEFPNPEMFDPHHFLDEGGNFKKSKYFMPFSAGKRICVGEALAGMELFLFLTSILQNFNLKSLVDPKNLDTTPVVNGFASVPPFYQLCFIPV
CYP2C19 activ = cytochrome P450 2C19 (human) activation. P33261. recombinant CYP2C19, luciferin-H EGE luminescence; active compounds read high; 0 = fully inhibited enzyme, 1 = untreated enzyme. activation factor at 5 µM. 96,000 tested, under 10 active. AID 1025;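 active means activation factor of at least 2 at 5 µM in the primary screen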;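 further: 0 = wells with 2.5 mM tranylcypromine and 1 = vehicle-only wells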
Cav32 inh = blocks human Cav3.2 T-type calcium channel; O95180; Cav3.2-expressing cells, Fluo-4 calcium fluorescence FDSS; active compounds read low; B-score at 10 µM; actives 4% (n = 100,000); AID 449739;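 active means single-dose well whose peak fluorescence ratio is a statistical outlier from its plate by either plate-standardised score or position-corrected B-score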
CYP2C9 act = increases human cytochrome P450 2C9 activity | P11712 | recombinant CYP2C9, luciferin-H conversion, luminescence; active compounds read high; factor 1 = untreated enzyme, 0 = blocked | activation factor at 5 µM | actives 1.4% (n = 96,000);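 active means activation factor of 2 or more for CYP2C9 at a 5 µM dose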;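 further: 0 = sulfaphenazole-blocked wells and 1 = vehicle-only wells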
CYP2C19 inh = blocks human cytochrome P450 2C19 | P33261 | CYP2C19 Supersomes, luciferin-H EGE luminescence, 30 min | inhibition, % at 5 µM | actives 21% (n = 96,000);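 active means CYP2C19 inhibition above a set limit at 5 µM in the primary screen, cut at about 50% in these data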;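 further: plate controls were negative control wells for no effect and 2.5 mM tranylcypromine positive control for full effect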
The depositor's hits bear a star.

Nc1ccc2c(c1)C(=O)C(=O)c1ccccc1-2 was read as CYP2C9 inhib 87*, CYP2C19 activ 0, Cav32 inh 0.061, CYP2C9 act 0.1 and CYP2C19 inh 98*.
Screening Cc1cc(C)c(OCC(=O)Nc2cccc(NC(=O)c3ccco3)c2)c(Br)c1 returned CYP2C9 inhib 74*, CYP2C19 activ 0, Cav32 inh -4.4*, CYP2C9 act 0.3 and CYP2C19 inh 96*.
`CN(C(=O)c1ccc(Cl)cc1)C1=CCCCC1CCC#N` (centres undefined) gave CYP2C9 inhib 15, CYP2C19 activ 0.4, CYP2C9 act 0.8 and CYP2C19 inh 64*.
`O=C(OCc1cc2ccccc2[nH]c1=O)C1CCCCC1` gave CYP2C9 inhib 96*, CYP2C19 activ 0.1, Cav32 inh -0.98, CYP2C9 act 0 and CYP2C19 inh 89*.
Screening Cc1cccc(NC(=O)Cn2c(=O)oc3ccccc32)c1 returned CYP2C9 inhib 6, CYP2C19 activ 0.4, Cav32 inh -0.15, CYP2C9 act 0.9 and CYP2C19 inh 58*.
For COc1ccc(-c2nnn(CC(=O)Nc3sc4c(c3C#N)CCCC4)n2)cc1 the results were CYP2C9 inhib 54*, CYP2C19 activ 0.8, Cav32 inh -0.8, CYP2C9 act 0.5 and CYP2C19 inh 18.
Screening CCOC(=O)c1ccc(N2C(=O)C(O)=C(C(C)=O)C2c2ccccn2)cc1 (centres undefined) returned CYP2C9 inhib 52*, CYP2C19 activ 1.1, Cav32 inh 0.13, CYP2C9 act 0.5 and CYP2C19 inh -6.
Screening COc1cc(CNCCN2CCOCC2)ccc1OCc1ccc(Cl)cc1 returned CYP2C9 inhib 3, CYP2C19 activ 0.8, Cav32 inh -0.0026, CYP2C9 act 1 and CYP2C19 inh 20.
COc1cc2c(cc1OC)C(C)N(C(=O)C1COc3ccccc3O1)CC2 (centres undefined) was read as CYP2C9 inhib 57*, CYP2C19 activ 0.2, CYP2C9 act 0.4 and CYP2C19 inh 80*.
Screening C[N+]1([O-])[C@@H]2Cc3cc4c(cc3[C@@H]1Cc1cc3c(cc12)OCO3)OCO4 (some centres undefined) returned Cav32 inh 0.8.
For Cn1nnnc1SCc1cccc(CSc2nnnn2C)n1 the results were CYP2C9 inhib -2, CYP2C19 activ 0, Cav32 inh 0.21, CYP2C9 act 1 and CYP2C19 inh 98*.
Screening O=c1c2c3nc4ccccc4nc3n(Cc3ccccc3)c2ncn1Cc1ccco1 returned CYP2C9 inhib 61*, CYP2C19 activ 0.9, Cav32 inh -3.2, CYP2C9 act 0.4 and CYP2C19 inh 14.
For CCOC(=O)C1=C(Nc2ccc(C)cc2)CC(C)(O)C(C(=O)OCC)C1c1ccccc1 (centres undefined) the results were CYP2C9 inhib -7, CYP2C19 activ 1, Cav32 inh -0.048, CYP2C9 act 1.1 and CYP2C19 inh 3.
CC1CCN(C(=S)c2ccccc2O)CC1 was read as CYP2C9 inhib 29, CYP2C19 activ 0.1, Cav32 inh -0.036, CYP2C9 act 0.7 and CYP2C19 inh 94*.
`Cc1ccc(S(=O)(=O)NC(=O)c2ccc(-c3ccc(C)c4ccccc34)o2)cc1` gave Cav32 inh -1.2.
Cc1ccc(C(C#N)N2CCOCC2)cc1 (centres undefined) was read as Cav32 inh -0.82.
C=CCn1c(SCC(=O)NCC2CCCO2)nnc1C1CCCCC1 (centres undefined) was read as CYP2C9 inhib 15, CYP2C19 activ 0.9, Cav32 inh 0.57, CYP2C9 act 0.9 and CYP2C19 inh 8.
`Cc1cc(/C=N/n2cnnc2)c(C)n1-c1ccc(C(=O)O)cc1` gave CYP2C9 inhib 7, CYP2C19 activ 1, Cav32 inh 0.49, CYP2C9 act 0.9 and CYP2C19 inh -2.
Screening Cc1nc([N+](=O)[O-])c(Br)n1CC(=O)c1ccc(Br)cc1 returned CYP2C9 inhib 54*, CYP2C19 activ 0.8, Cav32 inh 0.86, CYP2C9 act 0.5 and CYP2C19 inh 18.
Cc1nn(-c2nc(-c3ccco3)cc(C(F)(F)F)n2)c(C)c1Br was read as CYP2C9 inhib 52*, CYP2C19 activ 0.8, Cav32 inh 0.091, CYP2C9 act 0.5 and CYP2C19 inh 16.
`O=C(NNC(=O)c1ccccc1Br)c1ccc(SCC2CCCO2)c([N+](=O)[O-])c1` (centres undefined) gave CYP2C9 inhib 62*, CYP2C19 activ 0.9, Cav32 inh 0.9, CYP2C9 act 0.4 and CYP2C19 inh 8.
Screening COC(=O)c1cccc(Cn2nnc3ccccc3c2=O)c1 returned CYP2C9 inhib 26, CYP2C19 activ 0.5, Cav32 inh -0.46, CYP2C9 act 0.7 and CYP2C19 inh 51*.
COc1ccccc1-c1nnc2n1N=C(C)CS2 was read as CYP2C9 inhib -1, CYP2C19 activ 0.9, Cav32 inh 0.027, CYP2C9 act 1 and CYP2C19 inh 15.
COC(=O)C1C2C=CC3(CN(CC4CCCO4)C(=O)C13)O2 (centres undefined) was read as CYP2C9 inhib -11, CYP2C19 activ 1, Cav32 inh 0.22, CYP2C9 act 1.1 and CYP2C19 inh -1.
Cc1ccc(-c2nnc3sc(CCc4ccccc4)nn23)cc1 was read as CYP2C9 inhib 76*, CYP2C19 activ 0.3, Cav32 inh -0.011, CYP2C9 act 0.2 and CYP2C19 inh 65*.
Cc1cccc(N(CC(=O)NCc2ccccc2)C(=O)Cn2nnc(-c3ccc(C)o3)n2)c1 was read as CYP2C9 inhib 40, CYP2C19 activ 0.7, Cav32 inh -2.6, CYP2C9 act 0.6 and CYP2C19 inh 28.
`CCC(C)(C)n1nnnc1C(c1ccc(Cl)cc1)N1CCN(C)CC1` (centres undefined) gave CYP2C9 inhib 1, CYP2C19 activ 0.9, Cav32 inh 0.97, CYP2C9 act 1 and CYP2C19 inh 6.
CCCC(=O)Nc1nnc(Sc2ccc(N(C)C)cc2)s1 was read as CYP2C9 inhib -56, CYP2C19 activ 0.1, Cav32 inh -0.0082, CYP2C9 act 1.6 and CYP2C19 inh 94*.
`CCO[C@@H]1OC(C(N)=O)=C[C@H](c2ccc3c(c2)OCO3)[C@H]1CCCO` gave Cav32 inh 0.33.
For COc1ccc(NC(=O)CSc2nnc(-c3ccoc3C)n2CCc2ccccc2)cc1 the results were CYP2C9 inhib 89*, CYP2C19 activ 0.1, Cav32 inh -2.7, CYP2C9 act 0.1 and CYP2C19 inh 88*.
C=CCn1c(=S)[nH]c2nc3c(cc2c1=O)CCCC3 was read as CYP2C9 inhib -20, CYP2C19 activ 1.1, Cav32 inh 0.39, CYP2C9 act 1.2 and CYP2C19 inh -6.
Screening COc1ccc(NC(=O)c2csc(Cc3ccccc3)n2)cc1 returned CYP2C9 inhib 64*, CYP2C19 activ 0.5, Cav32 inh -1, CYP2C9 act 0.4 and CYP2C19 inh 50*.
